# Reference: PubChem BioAssay
# Experiment: small-molecule microarray binders of probe aWnt5a, primary screen, biochemical, biotinylated probe, 635/667 nm fluorescence (AID 1113);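 also: score merges 667 nm fluorescence intensity with signal-to-noise per printed feature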
# Details: higher = more signal
row,SMILES,composite z-score
1,CCN1C(=O)[C@H]2[C@H]3[C@H](O)[C@H](O)CC(=NOC[C@@H](C)[C@H](OCc4ccccc4)C(C)C)[C@@H]3CC[C@H]2C1=O,-0.133
2,CCOC(=O)NN=C1C[C@@H](O)[C@@H](O)[C@@H]2[C@@H]3C(=O)N(C4CCCCC4)C(=O)[C@@H]3CC[C@@H]12,-0.0462
3,CCc1cc2c(nc1CC)CCN(CCC(C)=NOC[C@@H](O)[C@H]1O[C@@H]3OC(C)(C)O[C@@H]3[C@H]1O)C2,-0.0607
4,CC(C)NC(=O)[C@@H]1c2ccccc2C(=O)N(CC23CC4CC(CC(C4)C2)C3)[C@H]1c1ccc(CO)cc1,-0.0835
5,CN1C(=O)C2C=CC(C(O)C(c3ccccc3)c3ccccc3)N(NC(=O)OC(C)(C)C)C2C1=O (centres undefined),0.306
6,CC(C)(C)OC(=O)CC[C@]1(C(N)=O)COC(c2ccc(OCCCO)cc2)=N1,0.131
7,C/C=C\[C@@H](NCc1ccccc1Br)[C@@H](O)Cc1ccccc1,-0.12
8,CCOC(=O)C1=CC[C@H]2C(=O)N(CC)C(=O)[C@@H]12,-0.0236
9,COC(=O)C1(C)C=C2C(=C(c3ccccc3)C(=O)C2C)CN1 (centres undefined),-0.034
10,CO[C@@H]1COC(=O)CC=C[C@@H](C)[C@@H]2C=C[C@H](O)[C@@H](COC(=O)CCC[C@H]1C)O2,-0.0721
11,CCOC(=O)[C@H](Cc1ccccc1)NC(=O)CCC1CC(OC(=O)NCc2ccc3c(c2)OCO3)CC2(CCCC(COC(=O)NCC(c3ccccc3)c3ccccc3)O2)O1 (some centres undefined),-0.175
12,CN1C(=O)C2C(C1=O)C1C=C(CCCO)C2C(c2ccc(CN3CCCC3)cc2)N1C (centres undefined),-0.148
13,[N-]=[N+]=NCc1ccccc1[C@@H]1OC(c2ccc(OCCCO)cc2)=N[C@]1(Cc1ccccc1)C(=O)N1CCOCC1,0.141
14,CO[C@@H]1COC(=O)CCC[C@@H](C)[C@H](OC)COC(=O)CCC[C@H]1C,-0.0445
15,C=COC[C@H]1CN2[C@@H](CC[C@@H](C)[C@@H]2c2ccc(Br)cc2)C(=O)O1,-0.176
16,CC(C)=CCCC(C)=CCON=C1[C@H]2CCn3c(=O)n(Cc4cc5c(cc4Cl)OCO5)c(=O)n3[C@H]2[C@H](O)[C@@H]2O[C@H]12,0.0388
17,C=CCOC(=O)[C@H]1[C@@H]2C(=O)O[C@@H](c3ccccc3)[C@@H](c3ccccc3)N2[C@@H](c2ccc(OCCOC(=O)[C@H]3C[C@H]4C(=O)N5CCC[C@H]5C(=O)N4[C@H]3c3cccc(OCCO)c3)cc2)[C@]12C(=O)Nc1ccc(I)cc12,0.995
18,COc1ccc(-c2ccc3c(n2)CCCN3CC(O)CN2CCCc3nc(C)c(C)cc32)cc1 (centres undefined),0.459
19,COC(=O)[C@@]1(Cc2ccccc2)[C@H]2c3cc(C(=O)N4CCCC4)n(Cc4ccccn4)c3C[C@H]2CN1C(=O)c1ccccc1,0.752
20,CC(C)NC(=O)[C@@]1(C)c2ccccc2C(=O)N(Cc2cc(F)cc(C(F)(F)F)c2)[C@H]1c1ccc(CO)cc1,-0.0165
21,CO[C@H]1COC(=O)[C@H](C)COC(=O)CC=C[C@@H](C)[C@H](OC)COC(=O)CC=C[C@@H]1C,-0.0944
22,CC(=O)OC[C@H]1O[C@H](CCON=C(C)CCC(=O)OC[C@H]2O[C@H](C#Cc3ccccc3)C=C[C@@H]2Oc2ccc(C)cc2)C=C[C@@H]1OC(C)=O,-0.131
23,CN(C)C(=O)[C@@]1(Cc2ccccc2)N=C(c2ccc(OCCCO)cc2)O[C@H]1c1ccccc1CN=[N+]=[N-],0.313
24,C=CCC(OC(C)=O)[C@@H]1[C@@H](N(Cc2cc3ccccc3o2)C(=O)Cc2ccc(F)cc2)c2cc(OCCCO)ccc2N1C(=O)Cc1ccc(OC)cc1 (some centres undefined),-0.236
25,COc1ccc(O[C@H]2C=C[C@@H](c3ccccc3)O[C@@H]2COC(=O)CCC(C)=NO[C@H](C)c2cn([C@@H]3COC[C@H]3O)nn2)cc1,-0.119
26,O=C(NN=C1C[C@@H](O)[C@@H](O)[C@@H]2[C@@H]3C(=O)N(c4cccc(Oc5ccccc5)c4)C(=O)[C@@H]3CC[C@H]12)OCc1ccccc1,-0.0664
27,C=CCOC(=O)[C@H]1[C@@H]2C(=O)O[C@@H](c3ccccc3)[C@@H](c3ccccc3)N2[C@@H](c2ccc(OCCOC(=O)[C@H]3C[C@H]4C(=O)N[C@@H](Cc5ccccc5)C(=O)N4[C@H]3c3ccc(O)cc3)cc2)[C@]12C(=O)Nc1ccccc12,-0.0735
28,COCCCNC(=O)[C@@]1(Sc2ccc(C)cc2)CC(=O)N(Cc2ccccc2)[C@@H]1c1ccc(CO)cc1I,-0.0928
29,CCCCCN1CC=CC23O[C@@H]4C=CCOC(=O)[C@@H]4[C@H]2C(=O)N(C(CO)C(C)C)[C@@H]3C1=O (some centres undefined),-0.176
